This assay deals with Short transient receptor potential channel 4 (Mus musculus) (UniProt Q9QUQ5). In words: potency of mouse TRPC4 calcium flux blockers – cell-based, HEK293 TRPC4/mu-opioid, DAMGO stimulus, Fluo-4, dose response (AID 492994). To be noted: HEK293 TRPC4/mu-opioid cells, Fluo-4 calcium flux, DAMGO-activated; series mostly up to 20 µM. In general terms: Calcium assays in cells follow changes in intracellular calcium, usually with a dye or a luminescent sensor.

Measured potencies and affinities stand elsewhere. Activity calls are given as the source filed them.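 The calls were made as follows: active = TRPC4 ion channel inhibited over 30% at some tested dose, with a fitted dose response curve; inactive = no inhibition or no dose response curve.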

Outcome data for two molecules are collected here from PubChem BioAssay AID492994 (Johns Hopkins Ion Channel Center, 2010).

Chain of Short transient receptor potential channel 4 (Mus musculus) (Q9QUQ5 whole entry, looked up): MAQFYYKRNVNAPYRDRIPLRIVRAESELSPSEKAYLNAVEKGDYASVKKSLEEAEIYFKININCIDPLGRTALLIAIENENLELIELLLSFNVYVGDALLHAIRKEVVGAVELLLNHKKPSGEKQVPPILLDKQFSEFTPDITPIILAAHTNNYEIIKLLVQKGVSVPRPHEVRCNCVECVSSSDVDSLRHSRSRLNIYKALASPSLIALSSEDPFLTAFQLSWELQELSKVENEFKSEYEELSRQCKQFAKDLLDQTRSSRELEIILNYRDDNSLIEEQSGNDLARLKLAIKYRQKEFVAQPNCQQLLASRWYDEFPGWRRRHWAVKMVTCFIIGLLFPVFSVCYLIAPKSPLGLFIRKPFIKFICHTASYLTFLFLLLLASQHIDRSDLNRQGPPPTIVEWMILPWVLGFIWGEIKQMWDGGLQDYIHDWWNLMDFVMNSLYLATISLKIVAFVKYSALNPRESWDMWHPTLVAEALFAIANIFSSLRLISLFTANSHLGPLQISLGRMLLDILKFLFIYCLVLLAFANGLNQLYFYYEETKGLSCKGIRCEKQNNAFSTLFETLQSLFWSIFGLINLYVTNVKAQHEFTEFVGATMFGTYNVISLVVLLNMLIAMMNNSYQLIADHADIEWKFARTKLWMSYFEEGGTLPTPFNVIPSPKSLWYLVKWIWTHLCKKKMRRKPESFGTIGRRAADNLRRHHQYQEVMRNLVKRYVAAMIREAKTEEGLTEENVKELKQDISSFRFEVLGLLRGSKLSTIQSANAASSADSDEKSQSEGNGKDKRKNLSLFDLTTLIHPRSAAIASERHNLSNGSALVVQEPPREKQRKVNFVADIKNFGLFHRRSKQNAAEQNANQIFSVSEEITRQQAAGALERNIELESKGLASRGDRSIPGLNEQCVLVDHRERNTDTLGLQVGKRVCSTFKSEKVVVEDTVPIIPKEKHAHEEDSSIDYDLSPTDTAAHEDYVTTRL

Take `Cc1cc(N2CCNCC2)nc2ccccc12`: the outcome was inactive.
Turning to `Cc1cc(N2CCN(C)CC2)nc2ccccc12`, the result was inactive.
